# Bioassay records deposited in PubChem by several laboratories.
# CYP2C9 inh: human CYP2C9 inhibition. P11712. CYP2C9 Supersomes, luciferin-H conversion, luminescence. inhibition, % at 5 µM. 20% of 96,000 active. AID 777;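 active = blocking of liver enzyme CYP2C9 beyond about 50% at 5 µM, limit read from the data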
# Target sequence (P11712 whole entry, looked up): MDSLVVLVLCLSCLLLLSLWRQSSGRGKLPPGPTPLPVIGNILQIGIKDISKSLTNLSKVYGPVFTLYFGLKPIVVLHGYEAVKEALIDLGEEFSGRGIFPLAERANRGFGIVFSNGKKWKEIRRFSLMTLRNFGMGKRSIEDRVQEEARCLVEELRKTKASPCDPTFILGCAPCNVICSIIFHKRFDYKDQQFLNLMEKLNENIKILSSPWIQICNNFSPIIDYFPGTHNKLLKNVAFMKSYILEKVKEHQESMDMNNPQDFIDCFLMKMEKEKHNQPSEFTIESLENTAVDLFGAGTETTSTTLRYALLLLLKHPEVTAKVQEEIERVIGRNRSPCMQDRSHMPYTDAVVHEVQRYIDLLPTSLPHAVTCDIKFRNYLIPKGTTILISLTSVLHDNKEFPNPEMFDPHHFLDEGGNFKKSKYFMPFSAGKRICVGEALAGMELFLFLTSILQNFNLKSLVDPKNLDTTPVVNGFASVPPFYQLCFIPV
# CYP2C9 act: activators of human CYP2C9; 1.4% of 96,000 active; P11712; recombinant CYP2C9, luciferin-H conversion, luminescence; active compounds read high; factor 1 = untreated enzyme, 0 = blocked; activation factor at 5 µM;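 active = activation factor of 2 or more for CYP2C9 at a 5 µM dose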;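 note: 0 = sulfaphenazole-blocked wells and 1 = vehicle-only wells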
# Pyk2 oligo antag: antagonists of human Pyk2 oligomerization | Q14289 | Q293 cells, Pyk2 FERM NanoBiT luminescence; active compounds read low | z-score (the deposit names both 25 µM and 10 µM) | 0.83% of 99,000 active;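 active = Z-score of -3 or lower, scaled per plate to the spread of control and sample wells; inactive = z-score above -3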;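 note: negative z-score means lost luminescence so less FERM oligomerization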
# Cav32 inh: human Cav3.2 channel inhibition, primary screen; O95180; 4% of 100,000 active; Cav3.2-expressing cells, Fluo-4 calcium fluorescence FDSS; active compounds read low; B-score at 10 µM;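 active = single-dose well whose peak fluorescence ratio is a statistical outlier from its plate by either plate-standardised score or position-corrected B-score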
# CYP2C19 inhib: human CYP2C19 inhibition | 21% of 96,000 active | inhibition, % at 5 µM | P33261 | AID 778 | CYP2C19 Supersomes, luciferin-H EGE luminescence, 30 min;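 active = CYP2C19 inhibition above a set limit at 5 µM in the primary screen, cut at about 50% in these data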;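 note: plate controls were negative control wells for no effect and 2.5 mM tranylcypromine positive control for full effect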
# CYP2C19 act: increases human CYP2C19 enzyme activity. 96,000 tested, under 10 active. P33261. activation factor at 5 µM. recombinant CYP2C19, luciferin-H EGE luminescence; active compounds read high; 0 = fully inhibited enzyme, 1 = untreated enzyme. AID 1025;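 active = activation factor of at least 2 at 5 µM in the primary screen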;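 note: 0 = wells with 2.5 mM tranylcypromine and 1 = vehicle-only wells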
# * = called active by the depositor; x = no result given. Hits are enriched below; roughly 27% of the tested compounds scored in any of these assays.
SMILES,CYP2C9 inh,CYP2C9 act,Pyk2 oligo antag,Cav32 inh,CYP2C19 inhib,CYP2C19 act
O=C(Nc1nc(-c2ccccc2)cs1)c1ccc(S(=O)(=O)N2CCc3ccccc32)cc1,x,x,x,-1.3,x,x
c1ccc(Oc2ccc(-n3cnnn3)cc2)cc1,43,0.6,2.5,2.3,82*,0.2
CCN1CCN(C(=S)c2ccc(OCC(=O)Nc3ccc(OC)cc3)cc2)CC1,x,x,2,-1.7,x,x
CCN(Cc1ccccc1)S(=O)(=O)c1ccc(C(=O)Nc2nnc(-c3ccccc3OC)o2)cc1,70*,0.3,-3.9*,x,0,1
CCC1(C)Cc2c(sc3nc(NC)n(C)c(=O)c23)CO1 (stereo not drawn),18,0.8,-0.94,x,56*,0.4
O=C(NCC(c1cccnc1)N1CCN(c2ccc(F)cc2)CC1)c1ccccc1 (stereo not drawn),21,0.8,0.82,-1.6,54*,0.5
CCOC(=O)c1sc(NC(=O)CSc2nc(-c3ccco3)cc(C(F)(F)F)n2)c(C(=O)OC)c1C,72*,0.3,0.08,-1.7,46,0.5
COC(=O)c1ccc(OC(=O)c2ccc(OCc3c(C)noc3C)c(OC)c2)cc1,12,0.9,x,x,1,1
COc1ccc(NC(=O)CN2c3cccc4cccc(c34)S2(=O)=O)c(OC)c1,37,0.6,-1.8,0.43,91*,0.1
O=C(NC(c1ccc(Cl)cc1)c1c(O)ccc2ccccc12)c1ccccc1 (stereo not drawn),x,x,-2.9,x,x,x
Cc1ccc(Sc2ncccc2COC(=O)Nc2ccccc2)cc1,55*,0.4,-1.3,-2.7,21,0.8
CC1CCN(S(=O)(=O)c2cc(Br)cc(C(=O)NC3=NCCS3)c2)CC1,45,0.6,-2,-4.1,68*,0.3
O=C(CSc1nnc(CNc2ccc(F)cc2)n1CC1CCCO1)Nc1ccccc1 (stereo not drawn),x,x,0.2,-1.9,x,x
Cc1ccc(SCC(=O)N(Cc2nc(-c3ccccc3)no2)C(C)C)cc1,79*,0.2,0.19,-2.7,77*,0.2
COc1ccccc1-c1nnc(NC(=O)c2ccccc2F)o1,64*,0.4,x,-0.67,-4,1
Cc1cc(C)n2ncc(C(=O)NCc3ccc(Cl)cc3)c2n1,44,0.6,0.17,0.61,75*,0.2
C=CCn1c2ccccc2c2nnc(SCC(=O)Nc3cc(C)on3)nc21,55*,0.4,-0.42,0.17,28,0.7
Cc1ccc2nc(N3CCN(C(=O)c4cccs4)CC3)c(C#N)cc2c1,41,0.6,1.5,-4.8*,30,0.7
CCOC(=O)/C(C#N)=C/c1ccc(OCC(=O)Nc2cc(C)ccc2C)c(OC)c1,28,0.7,0.15,x,29,0.7
CCC1CCCCN1C(=O)CCCOc1ccccc1 (stereo not drawn),9,0.9,-0.32,-0.079,50*,0.5
O=C1C2CCCN2C(c2ccc(F)c(F)c2)N1c1cccc(Cl)c1 (stereo not drawn),41,0.6,x,-0.063,50*,0.5
O=C(NCc1ccco1)C(c1ccncc1)N(CCC1=CCCCC1)C(=O)Cn1nnc2ccccc21 (stereo not drawn),62*,0.4,-0.05,-0.25,51*,0.5
COc1cccc(NC(=O)CSc2nnc(Cc3cccn3C)n2-c2ccc(F)cc2)c1,84*,0.2,x,-5*,-14,1.1
CCNC(=S)NNC(=O)Nc1ccccc1,-12,1.1,-0.66,-0.4,18,0.8
Cc1ccc2c(c1)c(-c1ccccc1)nc1nncn12,3,1,x,2.4,16,0.8
SMILES,CYP2C9 inh,CYP2C9 act,Pyk2 oligo antag,Cav32 inh,CYP2C19 inhib,CYP2C19 act
Cc1cc(C(=O)OCC(=O)N2CCN(c3ccccc3)CC2)c2ccccc2n1,-175,2.8*,0.57,-0.026,39,0.6
COc1ccccc1NC(=O)Cc1csc(N)n1,-2,1,-0.28,0.0052,16,0.8
CCCCc1nc2sc3c(c2c(=O)[nH]1)CCC3,4,1,-1.1,0.22,17,0.8
CN1CC[n+]2c(CN3C(=O)c4ccccc4C3=O)csc21,-13,1.1,-0.63,-0.003,-9,1.1
NC(=O)c1ncn([C@@H]2O[C@H](CO)[C@@H](O)[C@H]2O)c1O,x,x,x,-1.2,x,x
CC(=O)Nc1ccc(S(=O)(=O)N2CCN(c3ccc(C)c(Cl)c3)CC2)cc1,53*,0.5,x,-1.5,37,0.6
CC1(C)Cc2c(c(-c3ccccc3)nc(N3CCCC3)c2C(N)=O)CO1,-12,1.1,-0.7,0.15,-11,1.1
O=C(CN(Cc1ccc(F)cc1)C(=O)c1ccco1)NCc1ccc(F)cc1,26,0.7,-1.1,0.078,83*,0.2
CCSc1nnc(NC(=O)C2(C)Cc3ccccc3C(=O)O2)s1 (stereo not drawn),74*,0.3,-1.1,0.83,-4,1
O=C1c2[nH]nc(-c3ccccc3O)c2C(c2ccc(F)cc2)N1CC1CCCO1 (stereo not drawn),15,0.8,-0.03,-3.3,22,0.8
COC(=O)c1ccc(COc2ccccc2/C=N/NS(=O)(=O)c2ccccc2)cc1,23,0.8,-1.7,-0.4,7,0.9
COc1ccc(Cl)c(Cn2c(NCCCO)nc3c2c(=O)n(C)c(=O)n3C)c1,7,0.9,-0.23,1.9,2,1
O=C(NCc1ccccn1)C1CC(c2ccc(Cl)c(Cl)c2)=NO1 (stereo not drawn),-6,1.1,1.9,-1.6,24,0.8
CCC(C)[C@@H](NC(=O)OC(C)(C)C)c1nnc(S(=O)(=O)Cc2cccc(C)c2)o1 (stereo partly drawn),17,0.8,-1.9,2.8,22,0.8
CC(C)Cn1c(-c2ccc(Cl)cc2)cnc1SCC(=O)N1CCOCC1,23,0.8,0.86,x,31,0.7
CCCCCn1c(CN2CCN(Cc3ccccc3)CC2)nc2c1c(=O)n(C)c(=O)n2C,x,x,1,1.2,x,x
CCSc1nnc2n1C(C)(C)Cc1ccccc1-2,-1,1,0.72,-0.46,-7,1.1
CC(C)CCOC(=O)/C(=C/c1ccco1)NC(=O)/C=C/c1ccccc1,46,0.5,0.39,-5.8*,23,0.8
CCCS(=O)(=O)n1nc(-c2ccc(C)cc2)cc1N,67*,0.3,x,-0.36,91*,0.1
CCn1c2ccccc2c2nnc(SCc3cc(=O)n4ccsc4n3)nc21,65*,0.3,x,x,87*,0.1
O=C(CCCC(=O)N1CCc2ccccc21)N1CCc2ccccc21,0,1,0.1,x,2,1
Cc1ccc(NC(=O)Cn2c(/C=C/c3ccccc3)nc3ccccc32)cc1C,100*,0,-3.8*,x,85*,0.2
C/C(=N\NC(=O)c1c(Cl)c(C)nn1C)c1cccc(NC(=O)COc2ccccc2)c1,43,0.6,2.1,-0.021,28,0.7
